# GLP-1R agonist: agonists of human GLP-1 receptor. P43220. HEK293 GLP-1R CRE-luciferase, luminescence, 4-6 h; cells express a hypersensitive GLP-1R form. Potency, µM (series often up to 45.6 µM), for inactives: at the highest dose activation, most hits filed as activators. 380,000 compounds, 0.007% hits. AID 624172; note: potency is the fitted concentration of half-maximal effect; % of control where 0% means no effect
# GLP-1R inv ag: acts as inverse agonist at human GLP-1 receptor; P43220; HEK293 GLP-1R CRE-luciferase, luminescence, 24 h; GLP-1R form is constitutively active; Potency, µM (series often up to 38.3 µM), for inactives: at the highest dose activity change, negative = inhibition, usual class: inhibitors; 410,000 compounds, 1.6% hits; AID 624417; note: potency is the fitted concentration of half-maximal effect; % is set by controls: 0 for no effect and ±100 for the full control effect; nearly all actives have a fitted effect of over 55% in size
#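 Seeding at 200 cells/uL, 12 h culture, 24 hr compound treatment, then luciferase reagent and a luminescence read; cells are HEK293 stably expressing a constitutively active GLP-1R plus cAMP-responsive luciferase.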
# ClpP mod: qHTS Assay for Activators of ClpP | 340,000 compounds, 1.9% hits | purified B. subtilis ClpP, FRET peptide cleavage, 20 min | Potency, µM (titrated, usually from 57.5 µM), for the others: at the top dose activity change, negative = active | ATP-dependent Clp protease proteolytic subunit (Bacillus subtilis (strain 168)), P80244; active = well fitted falling curve with a large enough effect; inconclusive = small, poorly fitted or top-dose-only effect; inactive = no such curve, though single readings can be large or run the other way; note: potency is the fitted concentration of half-maximal effect; the source files actives as falling curves though it sought activators and does not explain the sign; nearly all actives have a fitted effect of over 65% in size
#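 FRET quenching reversal measured ClpP activation: 10 microg/mL B. subtilis ClpP at pH 8 with the FRET-FV decapeptide, read at 430 nm after 320 nm excitation. The 20-min minus 0-min signal was scaled between DMSO/no-enzyme wells and ADEP (5.8 microM final).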
# LDHA block: blocks human lactate dehydrogenase A. P00338. purified LDHA, NADH/diaphorase-resazurin fluorescence; active compounds read low. activity change, % (values are at about 110 or 230 µM). 480,000 compounds, 0.15% hits. AID 1347041; in the data active = activity change below about -30%; inconclusive = mostly about -25% to -30%;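 note: plate controls were DMSO wells for no effect and wells without enzyme for full effect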
#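 Enzyme activity of human lactate dehydrogenase 5 (2 nM; 0.06 mM NADH, 0.2 mM pyruvate, 5 min, RT) is measured via a resazurin/diaphorase fluorescence readout of residual NADH.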
# p53 reactivator: mutant p53 re-activation in reporter cells. 320,000 compounds, 0.063% hits. AID 504706. H1299 p53-A138V BP100-luciferase reporter, luminescence, 24 h. Potency, µM (doses to about 92.2 µM), without a hit: top-dose activity change, positive = activation, hits mostly activators; note: potency is the fitted concentration of half-maximal effect; % of control where 0% means no effect; nearly all actives have a fitted effect of over 45% in size
#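 p53-null H1299 cells stably carrying temperature-sensitive p53-A138V and a BP100-luciferase reporter were pinned with compounds (4-point, 1:5 series) and held 24 hrs at 37 deg C. Luminescence was read 10 min after detection reagent.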
# HEK293 tox: cytotoxic in the GLP-1 receptor inverse agonist counter-screen; HEK293 cAMP-luciferase reporter cells, luminescence, 24 h; Potency, µM (series often up to 38.3 µM), without a hit: top-dose activity change, negative = inhibition, hits mostly inhibitors; 410,000 compounds, 0.13% hits;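 note: loss of luciferase light is scored as toxicity; potency is the fitted concentration of half-maximal effect; % is set by controls: 0 for no effect and ±100 for the full control effect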
#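 Cells in DMEM/10% Nu serum/1% pen-strep, 1536-well format. Pre-incubated 12 h, dosed with 23 nL compound, incubated a further 24 h. Luciferase detection, 12 min at room temp, luminescence.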
# An asterisk follows results filed as active; ? = inconclusive; . = no result shown; ! = a repeat was not active; [ ] = remark or other dose. Only some compounds are listed: those with a hit (about 2.9% of all), similar ones and a draw of the others. Unless noted, calls come from the whole dose curve; as a rule, active = well fitted curve in the direction sought with a large enough effect; inconclusive = small, poorly fitted or top-dose-only effect, or another doubt; inactive = no such curve, though single readings can be large; an effect the other way counts as inactive or inconclusive.
SMILES,GLP-1R agonist,GLP-1R inv ag,ClpP mod,LDHA block,p53 reactivator,HEK293 tox
N#Cc1cccc(NC(=O)COC(=O)Cn2nc(-c3ccccc3)oc2=O)c1,9%,10%,-3%,-10,2%,-9%
CN(CC(=O)Nc1ccccc1C(F)(F)F)C(=O)CCc1nc2sc3c(c2c(=O)[nH]1)CCCC3,5%,3%,-10%,-9,-27%,0%
O=C(Nc1ccccc1C(=O)Nc1ccccn1)c1ccc([N+](=O)[O-])cc1,-5%,15%,32µM*,-2,3%,21%
Cc1ccc(NC(=O)N(Cc2cc3cc(C)cc(C)c3[nH]c2=O)CC2COCCO2)cc1 (centres undefined),2%,1%,-8%,-6,-2%,2%
Clc1ccc(-c2nc(NC3CCCC3)c3ccccc3n2)cc1,.,.,.,-6,.,.
C=CCNC(=O)COc1ccc(S(=O)(=O)Nc2ccc(OCC)cc2)cc1,0%,-12%,13µM*,5,-9%,-6%
Cc1cc(-n2c(C)nc3ccccc3c2=O)ccc1NC(=O)c1ccc(C)c([N+](=O)[O-])c1,.,8%,-1%,-6,.,7%
Cc1noc(C)c1S(=O)(=O)N1CCCC(C(=O)N2CCC(C)CC2)C1 (centres undefined),8%,8%,0%,-2,1%,-12%
CCc1ccccc1N(C)S(=O)(=O)c1ccc2[nH]cc(C(=O)O)c(=O)c2c1,-3%,6%[7.66 µM],1%,-42*,2%,-1%[7.66 µM]
Cc1ccc(S(=O)(=O)NCCCCCC(=O)NCCc2ccccc2)cc1,-6%,3%,2%,-1,.,-14%
COc1ccc(C)cc1NC(=O)C1CCN(S(C)(=O)=O)CC1,0%,19%,0%,-5,.,3%
CN1CCN(c2ccc(-c3cccc(NC(=O)COc4ccccc4)c3)nn2)CC1,-3%,11µM*,2%,-6,5%,-10%
COc1ccc(C(=O)Nc2ccc3nc(SCC(=O)N4CCCc5ccccc54)sc3c2)cc1,.,?,?,0,.,-29%
C=CCNC(=O)c1onc(CSc2ccc(Cl)cc2)c1C(=O)O,-1%,2.2µM*,-1%,0,-2%,-4%
COc1ccccc1NC(=O)c1cc2cc(Br)ccc2cc1O,-4%,6.3µM*,-2%,1,?,17%
Cc1ccc(NS(=O)(=O)c2ccc(OCC(=O)NCc3cccnc3)cc2)cc1,5%,-25%,1%,-1,2%,-8%
Cc1cc(C)c(NC(=O)CNC(=O)CN(C)Cc2ccc(Br)s2)c(C)c1,-7%,6.3µM*,0%,-2,-5%,-5%
COc1nc(C)ccc1-c1noc(-c2ccccn2)n1,5%,-11%,-3%,-6,?,7%
Cc1ccc(C)c(NC(=O)CSc2nc(-c3ccccc3)cc(=O)[nH]2)c1,.,1%,-6%,-11,.,-7%
COC(=O)[C@]12CCCCC=C1N(Cc1ccc(Cl)cc1Cl)C(=O)[C@H](CC(=O)N1CCC(c3ccccc3)CC1)C2,-3%,11µM*,0%,-9,.,4%
Cc1cccc(-n2c(O)c(C=Nc3ccc(O)cc3)c3ccccc3c2=O)n1,-7%,12%,7.1µM*,1,-18%,1%
Cc1c(NC(=O)C(C)OC(=O)c2nc(Cl)ccc2Cl)c(=O)n(-c2ccccc2)n1C (centres undefined),-10%,-6%,-1%,-6,-13%,-3%
COc1cccc(-c2csc(N3CCN(CC(=O)NNC(=O)c4ccc(Br)cc4)CC3)n2)c1,-3%,11µM*,-3%,-2,6%,4%
Cc1cccc(C(=O)N[C@H](C(=O)Nc2ccc(S(=O)(=O)NC3=NCCCCC3)cc2)C(C)C)c1,5%,31%,35µM*,-11,-1%,6%
O=C(COC(=O)Cc1ccccc1[N+](=O)[O-])NCc1ccc(Cl)cc1,4%,9%,2%,-3,6%,2%
